Hits are enriched below; roughly 3.6% of the tested compounds scored in any of these assays.
Pf apPOL block – Pf-apPOL DNA polymerase inhibition; 210,000 tested, 0.25% active; Recombinant Pf-apPOL, molecular beacon fluorescence, 1.5 h; inhibition, % at 10 µM
mHTT-CaM PPI inh – inhibitors of human mutant huntingtin-calmodulin interaction; P42858; AlphaScreen His-mHTT/GST-CaM binding, luminescence; inhibition, % at 15 µM; 190,000 tested, 3.6% active;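 further: 0% = both proteins with DMSO and 100% = one protein alone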
* = called active by the depositor; i = inactive; / = not tested or not shown. No stated cut-off is given here; in the data, active means inhibition above about 50%; inactive means the rest.

SMILES	Pf apPOL block	mHTT-CaM PPI inh
O=S(=O)(CCCOc1ccc(F)cc1)NC1CC1	2	-5
COc1cccc(C=NNC(=O)C2CCCN(C(=S)NNC3CC4C=CC3C4)CC2)c1O (configuration not stated)	-2	/
O=C(NCCc1ccc(F)cc1)C1CC(=O)N(CCc2c[nH]c3ccc(Cl)cc23)C1 (configuration not stated)	-2	8
CCNS(=O)(=O)c1cc(-c2nn(C)c(=O)c3ccccc23)ccc1C	19	1
C=CCNC(=O)C(=O)Nc1ccc(OC)c(Cl)c1	-10	5
O=C(Nc1nnc2ccccn12)c1ccccc1C(F)(F)F	-8	10
CC(C)c1nc2c(c(=O)n1CC(=O)Nc1ccccc1F)CCN(Cc1ccccc1)C2	-1	9
COc1ccc(C2CC(c3ccc(F)cc3)=NN2C(=O)CN2CCCCC2C)cc1 (configuration not stated)	-3	22
Cc1ccccc1NC1=C(N2CCOCC2)C(=O)c2ccccc2C1=O	2	5
O=C(O)c1n[nH]nc1C(=O)O	/	63*
COc1cc(NC(=O)c2oc(=O)c3ccccc3c2-c2ccc(C)cc2)cc(OC)c1OC	-4	21
O=C1OCCN1C(=O)[C@H]1[C@H](c2ccc(F)cc2)C(c2ccc(F)cc2)=NN1c1ccc(Br)cc1	-6	54*
N#Cc1nc(-c2cccs2)oc1N1CCN(C(=O)c2ccco2)CC1	-2	-2
Cc1sc2ccn(Cc3ccc(F)cc3)c(=O)c2c1C(=O)N1CCCC(C)C1 (configuration not stated)	1	66*
CCOc1ccc(NC2=CC(=O)CC(c3ccc(Cl)cc3)C2)cc1 (configuration not stated)	-4	-7
COc1cccc(C2c3sc(=O)[nH]c3SC3C4CCC(C4)C23)c1O (configuration not stated)	-6	49
O=C(Nc1c2c(nn1-c1ccc([N+](=O)[O-])cc1)CSC2)c1cccc(Br)c1	36	9
Cc1ccc(C2=NN(CC(=O)NCCN3C(C)CCCC3C)C(=O)CC2)cc1 (configuration not stated)	-12	0
CCCC(=O)N1CCCC(c2ccnc(Nc3ccc(F)cc3)n2)C1 (configuration not stated)	-4	2
O=C(Cc1csc(NC(=O)c2ccc(=O)[nH]c2)n1)NCCc1c[nH]c2ccccc12	-14	10
O=C(COc1ccccc1Br)Nc1ccc(Cl)c(C(F)(F)F)c1	71*	-3
CC(C)(C)n1nc2c(c1NC(=O)/C=C/c1ccccc1)CSC2	3	98*
COc1ccc(N=C2C(=O)N3c4c(cc(C)cc42)C(C)=CC3(C)C)cc1	2	72*
COc1ccc(-c2csc(=NCCO)n2-c2ccccc2)cc1	2	6
Cc1ccc(-n2ncc3c(=O)[nH]c(SCC(=O)O)nc32)cc1C	72*	10
SMILES	Pf apPOL block	mHTT-CaM PPI inh
CCCCC[C@@H](C)N1C[C@@H](COCc2ccccc2)Oc2cc(N3CCC[C@@H]3CO)ccc2S1(=O)=O	-6	22
COc1ccc(C2(C(=O)Nc3ccc(C)cc3)CCCC2)cc1OC	1	-2
O=C(O)c1cc(-c2ccc(-c3c(-c4ccco4)noc3-c3ccccc3)cc2)nc2ccccc12	74*	69*
Cc1cc(C)n(CCNC(=O)c2cc(-c3ccco3)on2)n1	6	0
COc1cccc(CN2CCc3c(cc(C(=O)NCc4ccccc4OC)n3C)C2)c1	-2	40
Cc1ccc(Cl)cc1NC(=O)CC(NCc1ccccn1)C(=O)O (configuration not stated)	-8	100*
COc1ccccc1N1CCN(C(=O)Nc2ccccc2)CC1	-8	-2
Cc1ccc(C2SCCN2C(=O)c2cc3cc(Br)ccc3oc2=O)cc1 (configuration not stated)	-1	6
Cc1ccc(Nc2nc(-c3ccccc3)cs2)cc1	-9	64*
COC(=O)C(C)Oc1ccc2c(=O)c(-c3ccccc3)coc2c1 (configuration not stated)	-4	-4
CC(C)(C)N=C1Nc2ncccc2NC12CCCN(C(=O)c1cc(-c3cccs3)[nH]n1)C2 (configuration not stated)	-3	10
CCOC(=O)c1ccccc1NC(=O)N1CCC(Cc2nc3cccnc3n2C)C1 (configuration not stated)	-2	18
Nc1n[nH]c(CC(=O)O)n1	/	-5
Cn1c(=O)c2nc3c(nc2n(C)c1=O)[nH]c1ccccc13	-9	-5
O=Cc1ccc(-c2ccc([N+](=O)[O-])cc2)o1	-6	5
O=C(NCCNc1ccc(Nc2ccccn2)nn1)c1ncccn1	-1	100*
CCCCN(C)C(=O)c1nnn(-c2ccc(F)cc2)c1-c1ccncc1	-4	-5
Cc1nc2c(C(=O)NCCc3ccccc3)cnn2c(C)c1Cc1ccc(F)cc1	-4	80*
Cc1nc2c(C(=O)NC3CC3)cnn2c(C)c1Cc1cccc(Br)c1	-4	92*
CCn1c(N2CCC(C(=O)N3CCN(c4ccccn4)CC3)CC2)cc(=O)n(C)c1=O	-1	53*
N/C(Cc1ccc([N+](=O)[O-])cc1)=N\O	1	i
O=C(Nc1nc2c(s1)CN(C(=O)c1cnn(-c3ccccc3)n1)CC2)c1ccco1	6	53*
CC(C)N1CCN(C(=O)C2CCc3sc(C(=O)N4CCCC4)cc3C2)CC1 (configuration not stated)	-5	-1
COc1cc(-c2nc3cc(C(C)(C)C)ccc3o2)ccc1O	2	56*
O=C(c1cc2ccccc2o1)N1CCN(c2ccc(C(F)(F)F)cc2[N+](=O)[O-])CC1	17	47
SMILES	Pf apPOL block	mHTT-CaM PPI inh
CC1CC(=O)N(c2ccc(N3CCN(c4cccc(Cl)c4)CC3)c([N+](=O)[O-])c2)C1=O (configuration not stated)	-14	46
O=c1[nH]c2c(s1)C(c1ccc(O)cc1)C1C3CCC(C3)C1S2 (configuration not stated)	-5	63*
Cc1[nH]nc2c1C(c1cccs1)C(C#N)=C(N)O2 (configuration not stated)	-8	-2
COc1cccc(CNC(=O)N2CCC3(CC2)Nc2ccccc2-n2cccc23)c1	-5	61*
Cc1ccc(N2CCN(C(=O)c3ccc(Cn4cncn4)cc3)CC2)c(C)c1	-5	12
O=C(O)c1ccc(NC2=CC(=NS(=O)(=O)c3ccccc3)c3ccccc3C2=O)cc1	7	62*
CN(C)CCCN(C(=O)c1nc2ccccc2s1)c1nc2c(Cl)cccc2s1	11	25
COc1ccc(C)cc1N(CC(=O)Nc1cccnc1)S(C)(=O)=O	-1	-3
CCn1ccc2sc(C)c(C(=O)N3CCCCC3)c2c1=O	0	8
O=c1nc(/C=C/c2cccn2-c2ccc([N+](=O)[O-])cc2)cc(C(F)(F)F)[nH]1	-1	8
CN1c2cc(C(=O)N3CCc4ccccc4C3)ccc2C(=O)N2CCCCC21 (configuration not stated)	-4	93*
COc1cccc(C2=CC(c3ccc(OC)cc3OC)n3ncnc3N2)c1 (configuration not stated)	-9	22
